Source: PubChem BioAssay (National Center for Advancing Translational Sciences (NCATS))
ALDH1A1 block: qHTS Assay for Inhibitors of Aldehyde Dehydrogenase 1 (ALDH1A1). AID 1030, 2008. hit rate 7.3% among 220,000. Purified ALDH1A1, NADH fluorescence, propionaldehyde substrate. Potency, µM (highest dose often 75.3 µM), for inactives: at the highest dose activity, negative = inhibition, actives largely listed as inhibitors;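 note: potency is the fitted concentration of half-maximal effect; plate controls were no enzyme wells and a reference inhibitor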
IMPase inh: qHTS Assay for Identifying the Cell-Membrane Permeable IMPase Inhibitors; Inositol monophosphatase 1 (Rattus norvegicus), P97697; CHO-M1 cells, IP1 accumulation, HTRF TR-FRET ratio; inhibition (IP1 accumulation), % at 46.1 µM; 120,000 tested, under 10 active; active = well fitted curve in the direction sought with a large enough effect in the signal ratio, not every such curve was filed as active; inconclusive = small, poorly fitted or top-dose-only effect, or a change in a side signal; inactive = no such curve, though single readings can be large or run the other way; the % refers to the signal ratio;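 note: cells stimulated with carbachol in lithium chloride buffer; plate controls were DMSO basal wells for no effect and reference inhibitor wells for full effect; higher means more IMPase inhibition seen as more IP1 and lower FRET ratio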
Target sequence (P97697 whole entry, looked up): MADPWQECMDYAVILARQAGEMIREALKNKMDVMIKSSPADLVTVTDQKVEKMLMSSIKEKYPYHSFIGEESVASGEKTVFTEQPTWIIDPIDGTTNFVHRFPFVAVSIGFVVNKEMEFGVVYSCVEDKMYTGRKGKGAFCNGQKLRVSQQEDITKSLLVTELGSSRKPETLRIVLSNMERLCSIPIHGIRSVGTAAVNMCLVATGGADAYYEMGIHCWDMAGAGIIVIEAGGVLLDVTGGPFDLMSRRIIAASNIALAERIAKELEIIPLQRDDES
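Measured: the HTRF emission ratio (665/620 nm) plus the 620 nm donor channel, each fitted to the Hill equation to give AC50. Cells were CHO-M1 given compounds up to 46 uM and a 30 min carbachol stimulation at 37C.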
HPGD inh: qHTS Assay for Inhibitors of HPGD (15-Hydroxyprostaglandin Dehydrogenase); AID 894, 2007; Potency, µM, without a hit: top-dose activity change, negative = inhibition, hits mostly inhibitors; 15-hydroxyprostaglandin dehydrogenase [NAD(+)] (Homo sapiens), P15428; hit rate 4.3% among 150,000; purified HPGD, NADH fluorescence kinetic, PGE2 substrate; note: potency is the fitted concentration of half-maximal effect
Target sequence (P15428 whole entry, looked up): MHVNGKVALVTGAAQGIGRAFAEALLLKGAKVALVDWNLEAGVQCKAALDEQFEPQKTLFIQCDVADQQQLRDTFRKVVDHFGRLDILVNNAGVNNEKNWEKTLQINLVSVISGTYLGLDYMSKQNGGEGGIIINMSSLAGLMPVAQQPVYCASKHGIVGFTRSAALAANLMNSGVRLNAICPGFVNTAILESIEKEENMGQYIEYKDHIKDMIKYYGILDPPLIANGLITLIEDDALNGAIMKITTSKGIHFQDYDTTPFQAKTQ
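NADH formation kinetics: reaction with 30 uM PGE2 and 1 mM NAD+ (final), 20 nM enzyme, Tris-HCl pH 8 with Tween 20, after 15 min compound preincubation at room temperature. Fluorescence change, last versus first of five reads.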
An asterisk follows results filed as active; ? = inconclusive; . = no result shown; [ ] = another dose, or the depositor's remark. An excerpt weighted towards active compounds, which were near 9% of everything screened. Unless noted, calls come from the whole dose curve; as a rule, active = well fitted inhibition curve with a large enough effect (not every such curve was filed as active); inconclusive = small, poorly fitted or top-dose-only effect, or another doubt; inactive = no such curve, though single readings can be large or run the other way. Unless noted, % is set by controls: 0 for no effect and ±100 for the full control effect.

SMILES | ALDH1A1 block | IMPase inh | HPGD inh
C=CCCCCCCCCC(=O)NN | 14µM* | -1 | -8%
Cc1cc(C)nc(NC(=O)C2c3ccccc3Oc3ccccc32)n1 | 6% | . | .
COc1ccc(-c2n(CC(=O)OC3CC(C)CCC3C(C)C)c3ccccc3[n+]2C)cc1 (stereo not given) | 6.3µM* | . | .
O=C(NC(=S)Nc1ccccc1)c1cc([N+](=O)[O-])ccc1N1CCOCC1 | 3% | . | .
COC(=O)c1cc(NC(=O)Cn2c(=O)cnc3ccccc32)cc(C(=O)OC)c1 | 0.35µM* | -1 | -19%
CCOc1ccc(C(C)(C)C)cc1S(=O)(=O)N1CCOCC1 | 3.2µM* | 9 | -3%
COC(=O)CCC(=O)NC(=S)Nc1cc(Cl)ccc1Cl | -7% | -7 | -25%
CN1CCN(C2=Cc3ccccc3Sc3cc(F)c(Cl)cc32)CC1 | 5.6µM* | 22 | 28µM*
COc1ccc(CC(=O)NCC(=O)N/N=C/c2ccco2)cc1 | ? | -4 | -10%
Cc1ccc(N(CC(=O)N=Nc2c(O)[nH]c3ccccc23)S(C)(=O)=O)c(C)c1 | 0% | . | .
Cc1ccc(-c2nc(CSCC(=O)N3CCOCC3)c(C)o2)cc1 | ? | -14 | -16%
O=C(CNC(=O)c1ccc(-c2ccccc2)cc1)OCc1c(F)cccc1Cl | 3% | . | -24%
Cc1cccc(NCCC(=O)c2ccc(Br)cc2)c1 | 0.79µM* | 2 | -10%
COc1ccc(/C=N/N2CCOCC2)cc1O | 3% | . | -8%
COc1ccc(-c2coc3c(O)c(OC)ccc3c2=O)cc1 | ? | . | -17%
O=C(CCc1ccccn1)N1CCCC(CNS(=O)(=O)c2cccs2)C1 (stereo not given) | -6% | . | .
CCCCCC(=O)NC(=S)Nc1ccccc1C(=O)OC | ? | 13 | -10%
O=C(COC(=O)CCS(=O)(=O)c1ccc(Cl)cc1)NC1CCCCC1 | ? | 5 | -21%
CCc1nc2sc3c(N4CCC(C)CC4)ncnc3c2c2c1CCCC2 | . | 2 | .
CC1CCCN(C(=O)COC(=O)c2ccc[nH]c2=O)C1 (stereo not given) | 14% | -4 | -8%
O=C(CN(CCc1ccccc1)C(=O)CN1C(=O)COc2ccccc21)NCc1ccco1 | 8.9µM* | -1 | -9%
[O-]/C(=C(\C(=S)NCc1ccccc1)[n+]1ccccc1)c1ccc(Cl)cc1 | 8.9µM* | . | .
C[C@@H](NCCc1ccc(O)cc1)[C@@H](O)c1ccc(O)cc1 | -6% | . | -15%
Cc1cc(Br)cn2cc(C(=O)O)nc12 | -5% | . | .
O=c1[nH]c2ccccc2c2nc3ccccn3c12 | -4% | -1 | -21%
SMILES | ALDH1A1 block | IMPase inh | HPGD inh
CC(=O)N1CCC(=NNc2ncc(C(F)(F)F)cc2Cl)CC1 | 16µM* | . | .
COc1ccc(CCN2C(=O)C3C4CCC(C4=C(C)C)C3C2=O)cc1OC (stereo not given) | 13µM* | . | -7%
COc1cc(C(=O)NC(=S)Nc2ccc([N+](=O)[O-])cc2C)cc(OC)c1OC | 13µM* | . | -7%
CC(=C/c1ccco1)/C=N/NC(=O)Cc1cccn1C | 25µM* | 15 | -26%
Cc1ccc(NC(=O)c2ccc(N(Cc3ccccc3)S(C)(=O)=O)cc2)cc1 | . | 0 | .
O=c1[nH]c(=O)n(-c2ccc(F)cc2)c2c1C(C(F)(F)F)(C(F)(F)F)N=C(c1ccc(F)cc1)N2 | 2% | . | -6%
CCOC(=O)C1CCN(C(=O)c2ccc(Br)o2)CC1 | 3.2µM* | 0 | -13%
Cc1ccc(NC(=O)/C(Cl)=C\c2ccccc2)cc1 | 4µM* | 3 | -22%
O=C(CC(c1ccccc1)c1ccco1)N1CCCCC1 (stereo not given) | -5% | . | .
CC(=O)c1cc(C)ccc1OC(=O)c1ccco1 | 10% | 10[1.84 µM] | -12%
O=C(Nc1ccc2c(c1)OCO2)c1cccs1 | ? | 22 | 25µM*
CN(C)c1ccc(C(C#N)c2ccc(Cl)cc2)nn1 (stereo not given) | -7% | . | .
CCOC(=O)C1CCCN(S(=O)(=O)c2ccc(OC)c3ccccc23)C1 (stereo not given) | ? | 6 | -14%
CCOC(=O)c1cc(NC(=O)c2ccccc2)c(=O)oc1C(F)(F)F | -3% | . | .
Cn1c(CNC(=O)Cc2ccc3c(c2)OCO3)nnc1SCc1ccccc1 | -3% | 7 | .
CCOC(=O)c1ccc(N2C(=O)CC(N3CCOCC3)C2=O)cc1 (stereo not given) | 25µM* | -1 | -3%
NC(=S)NNC(=O)Nc1ccc(Cl)c(Cl)c1 | 28µM* | . | -20%
COC(=O)C(Cc1cncn1COCc1ccccc1)NC(=O)OC(C)(C)C (stereo not given) | 20µM* | 4 | -5%
CCCCOc1cccc(C2c3c(oc4ccccc4c3=O)C(=O)N2c2ccccn2)c1 (stereo not given) | . | -4 | .
C=C[C@H](N)CCC(=O)O | -8% | 3 | -9%
O=C(Cc1cccs1)N1CCN(S(=O)(=O)c2ccc(Br)cc2)CC1 | ? | . | 1%
CC(=O)CC(=O)Nc1ccccc1 | -14% | . | 0%
COc1cc(C=O)ccc1OCCCCOc1ccccc1[N+](=O)[O-] | 5µM* | . | -26%
CCOC(=O)c1c(NC(=O)CSc2nnc(-c3cccnc3)n2Cc2ccco2)sc(C)c1C | 25µM* | 11 | -21%
COc1ccccc1OCc1ccc(C(=O)NN)cc1 | 14µM* | -2 | -1%
SMILES | ALDH1A1 block | IMPase inh | HPGD inh
O=C(CSc1nnnn1-c1ccc(F)cc1)NC1CCCCC1 | ? | -6 | -10%
Clc1ccc(OCc2nn3c(-c4ccccc4)nnc3s2)c(Cl)c1 | ? | -9 | ?
O=C(c1ccc(Cl)s1)N1CCOCC1 | 5% | -2 | -24%
COCC(=O)N1CCC2(CCN(Cc3ccc(C#N)cc3)CC2)CC1 | -3% | . | -2%
CCOC(=O)c1sc(=S)n(C)c1NC(=O)c1ccccc1Cl | 32µM* | 8 | 28µM*
CCCn1c(=O)c2[nH]c(-c3ccccc3)nc2n(CCC)c1=O | -10% | 1 | -20%
Cc1ccc(Nc2nc3ccc(C)cc3nc2-n2nc(C)cc2C)c(C)c1 | . | -3 | .
Cc1cccc(-n2ncc3c(N4CCCC4)ncnc32)c1 | ? | ? | -6%
CCN(CC)S(=O)(=O)c1ccc(NC(=O)C(C)N(c2ccccc2)S(C)(=O)=O)cc1 (stereo not given) | -1% | 7 | 1%
COC(=O)c1ccccc1NC(=O)C1CC=CCC1C(=O)O (stereo not given) | -14% | 6 | -16%
C=CCOn1c(=O)c(-c2ccc(OC)c(OC)c2)[n+]([O-])c2ccccc21 | ? | 1 | -28%
COC(=O)c1ccc(CN2CCN(C(C)C)C(CCO)C2)cc1 (stereo not given) | -7% | . | .
COc1cc(OC)cc(C(=O)N2CCCc3ccccc32)c1 | -15% | ? | -8%
